The source made the active and inactive calls. How the source made its calls: active means hit-call score of the fitted dose curve at least 0.9, where 1 is the maximum; inactive means score below 0.9.
Read-out: Intercellular Adhesion Molecule 1 (ICAM1), ICAM1 (gene 3383)
Test: LTEA_HepaRG_ICAM1: Life Technologies and Expression Analysis (LTEA) Assay for Intercellular Adhesion Molecule 1 (ICAM1) using HepaRG (AID 2283507)
Conditions: mRNA level, 48 h; actives raise or lower the signal
Procedure: LTEA_HepaRG is a cell based, multiplexed-readout assay that uses HepaRG, a human liver cell line, with measurements taken at 48 hours after chemical dosing on a 96-well plate.LTEA_HepaRG_ICAM1 is one of 102 assay component(s) measured in the LTEA HepaRG cell culture assay. It is a marker of Fibrosis.Data from the assay component LTEA_HepaRG_ICAM1 was analyzed into 1 endpoint. This assay endpoint, LTEA_HepaRG_ICAM1, was analyzed with bidirectional fitting relative to DMSO as the negative control and baseline of activity. Using a type of inducible reporter, measures of mRNA induction for gain or loss-of-signal activity can be used to understand regulation of transcription factor activity. To generalize the intended target to other relatable targets, this assay endpoint is annotated to the cell adhesion molecules intended target family, where the subfamily is Immunoglobulin CAM.
A total of 1060 chemcials from the ToxCast library were tested in eight-point concentration-response experiments. Cell culture and cytotoxicity assays were conducted at Thermo Fisher Scientific's Custom Services facility (Madison, WI). A single lot of human HepaRG cells (Thermo Fisher Scientific, Frederick, MD) was used for the cell culture experiments. 96-well format collagen type I coated plates of human HepaRG cells were prepared using established methods. Briefly, cryopreserved HepaRG cells were thawed, plated at a density of approximately 100,000 cells/well in HepaRG Thaw, Plate, and General Purpose media (HPRG770, Thermo Fisher Scientific), and incubated for 48 hours. 0.5% DMSO was selected as vehicle control to balance the requisite need of DMSO in HepaRG cultures to maintain differentiation (for example, baseline metabolism, proportions of hepatocytes vs. cholangiocytes), while enabling further hepatic receptor pathway activation (for example, PXR and CAR) in response to chemical exposure. 48 hours after plating, the culture medium was replaced with HepaRG Serum-Free Incudtion Media. Cells were exposed to each test chemical in duplicate and maintained in CO2 incubators for another 48 hours. Chemical plates were thawed to room temperature and 200x concentrations of treatment groups were prepared. 8-point conentration-reponse curves were made with the highest exposure at 100 uM, followed by half-log dilutions, all in 0.5% DMSO. Each test plate contained variouse controls, induction positive controls (1mM phenobarbital), cytotoxicity positive controls ([…] aflatoxin B1), vehicle controls (0.5% DMSO), and total lysis controls (0.5% DMSO). Cell morphology images were taken using an Essen IncuCyte FLR automated microscope, with six 96-well plates imaged in about 24 minutes. Images were captured and exported and JPEG files. Spent culture media was transfered to black-well plates for the LDH assay, and remaining media was sorted at -80 C for later use. Cells were treated with RLT buffer and frozen until shipped for gene expression analysis. Total RNA was isolated from the cell suspension in 75 uL of Buffer RLT (Qiagen, Germantown, MD 20874) by Quintiles/Expression Analysis (Durham, NC) using a custom isolation procedure. Total RNA from each plate well was transferred to a preamplification plate. Fluidigm's 96.96 Dynamic ArrayTM (Fluidigm, Amsterdam, the Netherlands) technology was used for gene expression analyses by quantitative reverse transcription polymerase chain reaction (qRT-PCR, performed by Quintiles/Expression Analysis, Durham, NC)89. Standard TaqManTM Assays (Applied Biosystems/ThermoFisher Scientific, Foster City, CA) were used to assess the expression of 93 genes selected based on their selectivity and sensitivity to important hepatic receptors known to be modulated by environmental chemicals; importance in human hepatocyte functionality; and hepatotoxicity. […]

Compound | outcome | AC50
CCCCCCCCCCCO | inactive | 
CN1C(=O)N(c2ccccc2Br)Cc2cnc(Nc3ccc4c(c3)OCC(CO)O4)nc21 (stereo not given) | inactive | 
CN(C)C(=O)C1(N2CCCCC2)CCN(CC[C@@]2(c3ccc(Cl)c(Cl)c3)CN(C(=O)c3ccccc3)CCO2)CC1 |  | 47.2 µM (active)
Oc1ccc2ccccc2c1 | inactive | 
NCc1cccc(C2CCN(C(=O)c3ccc(C#Cc4ccccc4F)o3)CC2)c1 | inactive | 
Cc1c2ccccc2c(C)c2c1ccc1ccccc12 |  | 82.1 µM (active)
CCCCCCCCCC(=O)O | inactive | 
O=c1[nH]sc2ccccc12 | inactive | 
CCCCOC(=O)c1ccc(O)cc1 | inactive | 
Cc1cn([C@H]2C[C@H](N=[N+]=[N-])[C@@H](CO)O2)c(=O)[nH]c1=O | inactive | 
CC(=O)N1CCN(c2ccc(OC[C@H]3CO[C@](Cn4ccnc4)(c4ccc(Cl)cc4Cl)O3)cc2)CC1 |  | 26.6 µM (active)
O=C(O)c1ccccc1-n1cc(C(=O)O)c(=O)c2cc(Nc3c(F)cc(F)cc3Cl)c(Cl)cc21 | inactive | 
c1ccc2n[nH]nc2c1 | inactive | 
CC(C)(C)c1cc(/C=C2\SC(N)=NC2=O)cc(C(C)(C)C)c1O |  | 29.9 µM (active)
CC/C(=C(/CC)c1ccc(O)cc1)c1ccc(O)cc1 | inactive | 
Cc1oc2c(NC(=O)c3c(Cl)cccc3Cl)cccc2c1C(C)(C)O |  | 50 µM (active)
O=c1ccc2ccccc2o1 | inactive | 
CCO[Si](CCCNC(N)=O)(OCC)OCC | inactive | 
CC1(C)NC(=O)N(c2ccc([N+](=O)[O-])c(C(F)(F)F)c2)C1=O | inactive | 
Cc1ccc2oc(CN(Cc3ccccc3)C(=O)Nc3c(F)cc(F)cc3F)c(-c3ccc(Cl)cc3)c2c1 | inactive | 

Compound | outcome | AC50
O=C1O[C@H]([C@@H](O)CO)C(O)=C1O | inactive | 
O=C(O)c1ccccc1C(=O)OCc1ccccc1 | inactive | 
C[C@]12CC[C@@H]3c4ccc(O)cc4CC[C@H]3[C@@H]1CC[C@H]2O | inactive | 
CCCCOC(=O)CC(CC(=O)OCCCC)(OC(C)=O)C(=O)OCCCC | inactive | 
O=c1c(-c2ccc(O)cc2)coc2cc(O)cc(O)c12 | inactive | 
Oc1ccccc1 | inactive | 
CCCCCCCCCCCCO | inactive | 
NC(=O)c1nc(-c2cccc(-c3cc(F)ccc3OCC(F)(F)C(F)(F)F)c2)n[nH]1 | inactive | 
CCN(Cc1cccc(S(=O)(=O)O)c1)c1ccc(C(=C2C=CC(=[N+](CC)Cc3cccc(S(=O)(=O)O)c3)C=C2)c2ccccc2S(=O)(=O)[O-])cc1 | inactive | 
C[C@]12CC[C@@H]3c4ccc(O)cc4CC[C@H]3[C@@H]1CCC2=O | inactive | 
CC(C)(C)c1csc(-c2cc3cc(OCc4ccccc4CC(=O)O)ccc3o2)n1 | inactive | 
O=C(Nc1ccc(Cl)cc1)Nc1ccc(Cl)c(Cl)c1 | inactive | 
CC[C@H](NC(=O)c1cc(F)ccc1NS(=O)(=O)c1cccc2cccnc12)c1ccccc1 | inactive | 
Cc1occc1C(=O)Nc1ccc(C(=O)N2CCC(F)(F)/C(=C\C(=O)N3CCC(N4CCCCC4)CC3)c3ccccc32)cc1 | inactive | 
CCCCCCCCOc1ccc(C(=O)c2ccccc2)c(O)c1 | inactive | 
CCCC(=O)OCCC(C)C | inactive | 
Cc1ccc(C(C)C)cc1 | inactive | 
CCCCCCCCOC(=O)c1cc(O)c(O)c(O)c1 | inactive | 
CCCCCCCC[Si](OCC)(OCC)OCC | inactive | 
COCC(C)OCC(C)OCC(C)O (stereo not given) | inactive | 
